The panel holds about 79,000 compounds, 15% with a hit somewhere; the sample as a whole holds those more often. A number with no mark means an inactive call. The source made the active and inactive calls. Rule as the data show it: active = growth inhibition above about 70%; inactive = the rest.
Key:
[1] = NCI Yeast Anticancer Drug Screen. Data for the rad50 strain (AID 155);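 also: 0% = growth of vehicle-only cultures of the same strain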; conditions: S. cerevisiae rad50 strain growth inhibition, active compounds read high
How it was run: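 Growth of the mutant yeast was measured after compound exposure and referenced to vehicle-treated cultures.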

[2] = NCI Yeast Anticancer Drug Screen. Data for the mec2-1 strain (AID 157); conditions: S. cerevisiae mec2-1 strain, active compounds read high
How it was run: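 Test agents were screened against the mec2-1 yeast strain, with defined DNA repair or cell cycle alteration. Growth was scored as inhibition against vehicle-only controls.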

[3] = NCI Yeast Anticancer Drug Screen. Data for the sgs1 mgt1 strain (AID 161);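 also: 0% = growth of cultures given vehicle only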; conditions: S. cerevisiae sgs1 mgt1 strain, active compounds read high
How it was run: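 Inhibition of yeast growth, normalised to vehicle-treated controls, is reported for a strain bearing genetic alterations in DNA damage repair.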

[4] = NCI Yeast Anticancer Drug Screen. Data for the cln2 rad14 strain (AID 165);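 also: 0% = growth equal to vehicle treated cultures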; conditions: S. cerevisiae cln2 rad14 strain, active compounds read high
How it was run: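 Growth of compound-exposed yeast (cln2 rad14 genotype) measured and expressed as inhibition relative to vehicle.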

[5] = NCI Yeast Anticancer Drug Screen. Data for the bub3 strain (AID 167); conditions: S. cerevisiae bub3 mutant strain, active compounds read high
How it was run: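 Whole-cell yeast assay. The mutant strain was incubated with compounds, and growth inhibition was determined by comparison with vehicle-treated cells.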

[6] = NCI Yeast Anticancer Drug Screen. Data for the mlh1 rad18 strain (AID 175); conditions: S. cerevisiae mlh1 rad18 strain growth inhibition, active compounds read high
How it was run: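 In this whole-cell yeast screen, a strain with altered DNA damage repair is challenged with compound, and its growth is measured against matched vehicle-treated controls.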

[7] = at 5.0 µM (retest, dose inferred, filed as 0.5)
[8] = at 50.0 µM (retest, dose inferred, filed as 5.0)

Compound | growth inhibition [1, 7] | growth inhibition [1, 8] | growth inhibition ([1]; at 50.0 µM) | growth inhibition [2, 7] | growth inhibition [2, 8] | growth inhibition ([2]; at 50.0 µM) | growth inhibition [3, 7] | growth inhibition [3, 8] | growth inhibition ([3]; at 50.0 µM) | growth inhibition [4, 7] | growth inhibition [4, 8] | growth inhibition ([4]; at 50.0 µM) | growth inhibition [5, 7] | growth inhibition [5, 8] | growth inhibition ([5]; at 50.0 µM) | growth inhibition [6, 7] | growth inhibition [6, 8] | growth inhibition ([6]; at 50.0 µM)
COc1cc(/C=C(/C)[N+](=O)[O-])c([N+](=O)[O-])cc1OC | 29% | 75% (active) | 88.3% (active) | 2% | 33% | 85.5% (active) | 14% | 65% | 71.7% (active) | 3% | 29% | 14.8% | 0% | 54% | 67% | 10% | 35% | 71.7% (active)
O=C1CCCC1Cl (configuration not stated) | -2% | 3% | 39.8% | -2% | -3% | 82.6% (active) | -4% | 0% | 12.5% | -2% | -8% | 81.9% (active) | 4% | -4% | 99.3% (active) | -3% | 3% | 56.9%
CC(=O)O[C@H]1CC[C@@]2(C)C(=CC[C@@H]3[C@@H]2CC[C@]2(C)C(=O)[C@@H](CN4CC4)C[C@@H]32)C1 | 2% | 97% (active) | 59.7% | 7% | 99% (active) | 54% | 22% | 99% (active) | 68.5% | 5% | 75% (active) | 62.6% | 6% | 97% (active) | 39% | 4% | 98% (active) | 62%
Cc1c(=O)n(O)c2ccccc2[n+]1[O-] | 4% | 21% | 4.05% | 4% | 31% | 0.75% | 4% | 24% | 7.3% | 4% | 14% | 32.5% | 1% | 16% | 12.6% | 5% | 51% | 16.5%
Sc1nc2ccccc2s1.Sc1nc2ccccc2s1.Sc1nc2ccccc2s1.Sc1nc2ccccc2s1.[Cl][Rh][Cl] | 20% | 95% (active) | 95.7% (active) | 12% | 96% (active) | 98.5% (active) | 38% | 97% (active) | 93.3% (active) | 0% | 94% (active) | 97.1% (active) | 31% | 97% (active) | 96.8% (active) | 43% | 96% (active) | 97.7% (active)
Nc1ccc(C(=O)O)c(C(=O)O)c1.[Cl][Sn]([Cl])([Cl])[Cl] | 3% | -9% | 48% | 3% | 46% | 59.6% | 8% | 36% | 53.7% | -4% | -21% | 76.1% (active) | 1% | -2% | 80.8% (active) | -3% | 20% | 40.4%
O=[N+]([O-])c1ccc(NP(=S)(Nc2ccc([N+](=O)[O-])cc2)c2ccccc2)cc1 | 28% | 91% (active) | 93% (active) | 38% | 94% (active) | 95.6% (active) | 6% | 89% (active) | 91.5% (active) | 56% | 88% (active) | 90.8% (active) | 64% | 90% (active) | 95% (active) | 68% | 77% (active) | 94.3% (active)
CN(C)C(=O)OC1C(=O)N(C)c2ccc(Cl)cc2C2(c3ccccc3)N1C2(Cl)Cl (configuration not stated) | -18% | 62% | -23.3% | 5% | 69% | -14.8% | -12% | 77% (active) | -22.2% | -11% | 64% | -2.85% | 3% | 74% (active) | -33.4% | -4% | 70% (active) | 13.8%
CC(=O)c1ccc(-[n+]2c(C)cc(-c3ccccc3)cc2C)cc1 | -11% | -1% | -15.4% | -1% | -6% | -7.4% | -19% | -8% | -13.6% | 3% | -3% | 39.6% | -4% | -1% | 15.7% | -5% | -6% | 21.9%
Cc1ccc2c(C)c3ccc4ccccc4c3c[n+]2c1 | 74% (active) | 94% (active) | 71.2% (active) | 65% | 89% (active) | 83.5% (active) | 87% (active) | 95% (active) | 85.2% (active) | 51% | 71% (active) | 52.6% | 69% | 88% (active) | 86.5% (active) | 52% | 88% (active) | 72.5% (active)
COc1cc(/C=C/[N+](=O)[O-])cc(Br)c1OC | 86% (active) | 98% (active) | 90.6% (active) | 79% (active) | 99% (active) | 92.3% (active) | 83% (active) | 98% (active) | 92.5% (active) | 55% | 97% (active) | 90.2% (active) | 97% (active) | 98% (active) | 91.5% (active) | 89% (active) | 98% (active) | 91.7% (active)
O=C(c1ccc2ccccc2c1)N1CC1 | -27% | 23% | 71.8% (active) | -6% | -12% | -1.65% | -14% | 5% | 41.8% | -12% | 57% | 66.5% | 2% | 54% | 58.9% | -24% | 52% | 63.2%
CC1(OO)CCC2CC1C2(C)C (configuration not stated) | 9% | 77% (active) | 90.2% (active) | 6% | 99% (active) | 99.6% (active) | -2% | 68% | 99.4% (active) | 4% | 65% | 82.7% (active) | -1% | 95% (active) | 99.5% (active) | 13% | 94% (active) | 98.2% (active)
O=[C-]c1ccccc1[C-]=O.[Pd+2].c1ccc([PH+](c2ccccc2)c2ccccc2)cc1.c1ccc([PH+](c2ccccc2)c2ccccc2)cc1 | 11% | 44% | 34.6% | 7% | 54% | 35% | 23% | 69% | 84.5% (active) | 5% | 40% | -0.7% | 4% | 97% (active) | 14.7% | 14% | 80% (active) | 60.9%
Oc1c(Cl)c(Cl)cc(Cl)c1Cl | 8% | 90% (active) | 23.5% | 7% | 97% (active) | 68.9% | 34% | 95% (active) | 61.1% | -27% | 94% (active) | 79.8% (active) | 13% | 92% (active) | 48.3% | -6% | 92% (active) | 61.8%
C[C@]12CC[C@H]3[C@@H](CCC4=CC(=O)CC[C@@H]43)[C@@H]1CC[C@@H]2OC(=O)N(CCCl)N=O | 44% | 95% (active) | 84.8% (active) | 43% | 97% (active) | 85.3% (active) | 67% | 97% (active) | 83.2% (active) | 68% | 96% (active) | 79% (active) | 72% (active) | 96% (active) | 85.7% (active) | 39% | 94% (active) | 85% (active)
O=NN(CC(=O)O)c1ncccn1 | -1% | 0% | -6.25% | -3% | 0% | 1.45% | -2% | -3% | -8.05% | -6% | 1% | 36.7% | -2% | 0% | -13.4% | -1% | -2% | 29.4%
C[CH2][Sn]1([CH2]C)[O]S(=O)(=O)[O]1 | 15% | 77% (active) | 70.2% (active) | 12% | 95% (active) | 76.5% (active) | 12% | 93% (active) | 25.4% | 22% | 56% | 60.2% | 13% | 92% (active) | 45.1% | 12% | 88% (active) | 53.9%
C[CH2][Sn]([O][Sn]([Cl])([CH2]C)[c]1ccccc1)[c]1ccccc1 (configuration not stated) | 10% | 97% (active) | 81.5% (active) | 18% | 98% (active) | 73.2% (active) | -9% | 96% (active) | 80.9% (active) | 28% | 96% (active) | 81.9% (active) | 9% | 97% (active) | 78.1% (active) | 17% | 98% (active) | 87% (active)

— PubChem BioAssay (NCI)
